Assay results reported in PubChem BioAssay AID1159580 (chemical genetic matrix, 2015).
The whole screen tested about 5,500 compounds, of which about 2,000 (36%) were called active. Not shown: some 18% with an inconclusive outcome. Rule as the data show it: active = normalized growth mostly below about 0.91 (no sharp cut-off); inconclusive = no clear call, values can overlap the other calls; inactive = mostly above about 0.92. This is one part of the list.

Experiment: chemical genetic growth profiling, strain panel (AID 1159580);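 also: tested at 20 µM; growth read once vehicle control cultures reached saturation at 30 °C; 1 = growth at the plate median or of vehicle wells; lower values mean less growth of the strain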
Conditions: growth OD

Measured: normalized growth

C[C@]12CCC3c4ccc(O)cc4CCC3C1CCC2=O (stereo partly drawn)
active: S. cerevisiae deletion strains, locus YKR001C, strain vps1, hits give low values 0.854 | S. cerevisiae deletion strains, locus YLR039C, strain RIC1, hits give low values 0.56 | S. cerevisiae deletion strains, locus YLR262C, strain YPT6 (second series), hits give low values 0.609 | S. cerevisiae deletion strains, locus YLR262C, strain YPT6, hits give low values 0.558 | S. cerevisiae deletion strains, locus YLR320W, strain mms22, hits give low values 0.873 | S. cerevisiae deletion strains, locus YNL298W, strain CLA4, hits give low values 0.902 | S. cerevisiae deletion strains, locus YOR184W, strain ser1, hits give low values 0.714
inactive: S. cerevisiae deletion strains, locus YJR066W, strain TOR1, hits give low values 0.953 | S. cerevisiae deletion strains, locus YJR075W, strain HOC1, hits give low values 0.977 | S. cerevisiae deletion strains, locus YKL009W, strain mrt4, hits give low values 0.905 | S. cerevisiae deletion strains, locus YKL068W, hits give low values 1 | S. cerevisiae deletion strains, locus YKL085W, strain MDH1 (second series), hits give low values 1.02 | S. cerevisiae deletion strains, locus YKL085W, strain MDH1, hits give low values 1.02 | S. cerevisiae deletion strains, locus YKL160W, strain elf1, hits give low values 0.994 | S. cerevisiae deletion strains, locus YKR026C, strain gcn3, hits give low values 1.02 | S. cerevisiae deletion strains, locus YKR091W, strain srl3, hits give low values 1.02 | S. cerevisiae deletion strains, locus YLL001W, strain dnm1, hits give low values 1.05 | S. cerevisiae deletion strains, locus YLL026W, hits give low values 0.999 | S. cerevisiae deletion strains, locus YLL041C, strain sdh2, hits give low values 1.02 | S. cerevisiae deletion strains, locus YLR027C, strain aat2, hits give low values 0.973 | S. cerevisiae deletion strains, locus YLR058C, strain SHM2, hits give low values 0.97 | S. cerevisiae deletion strains, locus YLR102C, strain apc9, hits give low values 1 | S. cerevisiae deletion strains, locus YLR113W, strain HOG1, hits give low values 0.98 | S. cerevisiae deletion strains, locus YLR221C, strain rsa3, hits give low values 1 | S. cerevisiae deletion strains, locus YLR258W, strain gsy2, hits give low values 0.975 | S. cerevisiae deletion strains, locus YLR268W, strain sec22, hits give low values 0.976 | S. cerevisiae deletion strains, locus YLR330W, strain CHS5, hits give low values 1 | S. cerevisiae deletion strains, locus YLR342W, strain FKS1 (second series), hits give low values 0.882 | S. cerevisiae deletion strains, locus YLR342W, strain FKS1, hits give low values 1 | S. cerevisiae deletion strains, locus YLR357W, strain rsc2, hits give low values 1.04 | S. cerevisiae deletion strains, locus YLR370C, strain arc18, hits give low values 1.02 | S. cerevisiae deletion strains, locus YLR371W, strain rom2, hits give low values 1.02 | S. cerevisiae deletion strains, locus YLR384C, strain iki3, hits give low values 1.02 | S. cerevisiae deletion strains, locus YLR418C, strain cdc73, hits give low values 0.985 | S. cerevisiae deletion strains, locus YML016C, strain PPZ1, hits give low values 0.986 | S. cerevisiae deletion strains, locus YML032C, strain rad52, hits give low values 0.924 | S. cerevisiae deletion strains, locus YML120C, strain ndi1, hits give low values 1.03 | S. cerevisiae deletion strains, locus YML124C, strain tub3, hits give low values 1.02 | S. cerevisiae deletion strains, locus YMR058W, strain fet3, hits give low values 0.928 | S. cerevisiae deletion strains, locus YMR078C, strain ctf18, hits give low values 0.987 | S. cerevisiae deletion strains, locus YMR125W, strain sto1, hits give low values 1.06 | S. cerevisiae deletion strains, locus YMR129W, hits give low values 1.02 | S. cerevisiae deletion strains, locus YMR205C, strain PFK2, hits give low values 1.03 | S. cerevisiae deletion strains, locus YMR223W, strain ubp8, hits give low values 0.987 | S. cerevisiae deletion strains, locus YMR231W, strain pep5, hits give low values 0.993 | S. cerevisiae deletion strains, locus YMR307W, strain GAS1, hits give low values 0.797 | S. cerevisiae deletion strains, locus YNL067W, strain RPL9B, hits give low values 1 | S. cerevisiae deletion strains, locus YNL071W, strain lat1, hits give low values 0.937 | S. cerevisiae deletion strains, locus YNL183C, strain NPR1, hits give low values 0.936 | S. cerevisiae deletion strains, locus YNL209W, strain ssb2, hits give low values 1.02 | S. cerevisiae deletion strains, locus YNL233W, strain BNI4, hits give low values 0.976 | S. cerevisiae deletion strains, locus YNL248C, strain rpa49, hits give low values 0.956 | S. cerevisiae deletion strains, locus YNL250W, strain rad50, hits give low values 0.922 | S. cerevisiae deletion strains, locus YNL271C, strain bni1, hits give low values 0.966 | S. cerevisiae deletion strains, locus YNL307C, strain MCK1, hits give low values 0.96 | S. cerevisiae deletion strains, locus YNL322C, strain KRE1 (second series), hits give low values 1.05 | S. cerevisiae deletion strains, locus YNL322C, strain KRE1, hits give low values 1.01 | S. cerevisiae deletion strains, locus YNR049C, strain mso1, hits give low values 1.03 | S. cerevisiae deletion strains, locus YNR052C, strain pop2, hits give low values 0.917 | S. cerevisiae deletion strains, locus YOL006C, strain TOP1, hits give low values 0.838 | S. cerevisiae deletion strains, locus YOL012C, strain htz1 1.42 | S. cerevisiae deletion strains, locus YOL147C, strain pex11, hits give low values 1 | S. cerevisiae deletion strains, locus YOR001W, strain rrp6, hits give low values 0.946 | S. cerevisiae deletion strains, locus YOR061W, strain CKA2, hits give low values 0.969 | S. cerevisiae deletion strains, locus YOR069W, strain VPS5, hits give low values 1 | S. cerevisiae deletion strains, locus YOR070C, strain gyp1, hits give low values 0.997 | S. cerevisiae deletion strains, locus YOR080W, strain dia2, hits give low values 1.02 | S. cerevisiae deletion strains, locus YOR083W, strain WHI5, hits give low values 0.98 | S. cerevisiae deletion strains, locus YOR106W, strain vam3, hits give low values 1.02 | S. cerevisiae deletion strains, locus YOR136W, strain idh2, hits give low values 0.991 | S. cerevisiae deletion strains, locus YOR144C, strain elg1, hits give low values 0.999 | S. cerevisiae deletion strains, locus YOR231W, strain MKK1, hits give low values 0.969 | S. cerevisiae deletion strains, locus YOR265W, strain rbl2, hits give low values 1 | S. cerevisiae deletion strains, locus YOR270C, strain vph1, hits give low values 0.831 | S. cerevisiae deletion strains, locus YOR290C, strain snf2, hits give low values 0.941 | S. cerevisiae deletion strains, locus YOR316C, strain cot1, hits give low values 0.991 | S. cerevisiae deletion strains, locus YPL051W, strain arl3, hits give low values 0.934 | S. cerevisiae deletion strains, locus YPL055C, strain LGE1, hits give low values 0.863 | S. cerevisiae deletion strains, locus YPL078C, strain atp4, hits give low values 0.954 | S. cerevisiae deletion strains, locus YPL106C, strain sse1, hits give low values 1.03 | S. cerevisiae deletion strains, locus YPL240C, strain hsp82, hits give low values 1.01 | S. cerevisiae deletion strains, locus YPL256C, strain CLN2, hits give low values 1.02 | S. cerevisiae deletion strains, locus YPR119W, strain clb2, hits give low values 1 | S. cerevisiae deletion strains, locus YPR141C, strain kar3, hits give low values 1 | S. cerevisiae deletion strains, locus YPR163C, strain tif3, hits give low values 0.927 | S. cerevisiae deletion strains, locus YPR167C, strain met16, hits give low values 0.998 | S. cerevisiae deletion strains, strain wtn01, hits give low values 0.967 | S. cerevisiae strains, strain wild type, hits give low values 1
